# About 83,000 compounds went through this panel and 20% of them were active in at least one assay; those are over-represented in the sample as a whole.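 Testing used 96-well plates and a 48-hour single-concentration exposure. Example: -40 means 40% of the starting cells died.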 A number with no mark means an inactive call. The source made the active and inactive calls. How the source made its calls: active means growth percent below 10; inactive means the rest.
# Assays:
# Test in all cases: NCI-60 one-dose screen, 48 h (100 = growth as untreated, 0 = no growth, -100 = all killed)
# [1] = system: SK-MEL-2 melanoma; conditions: 10 µM unless noted
# [2] = system: EKVX NSCLC; conditions: 10 µM unless noted
# [3] = system: SN12C renal; conditions: 10 µM unless noted
# [4] = system: UO-31 renal; conditions: 10 µM unless noted
# [5] = system: TK-10 renal; conditions: 10 µM unless noted
# [6] = system: ACHN renal; conditions: 10 µM unless noted
# [7] = system: CAKI-1 renal; conditions: 10 µM unless noted
# [8] = system: A498 renal; conditions: 10 µM unless noted
# [9] = system: CCRF-CEM leukemia; conditions: 10 µM unless noted
# [10] = system: MOLT-4 leukemia; conditions: 10 µM unless noted
# [11] = system: SR leukemia; conditions: 10 µM unless noted
# [12] = system: RPMI-8226 leukemia; conditions: 10 µM unless noted
# [13] = system: OVCAR-8 ovarian; conditions: 10 µM unless noted
# [14] = system: OVCAR-5 ovarian; conditions: 10 µM unless noted
# [15] = system: OVCAR-4 ovarian; conditions: 10 µM
# [16] = system: SK-OV-3 ovarian; conditions: 10 µM unless noted
# [17] = system: OVCAR-3 ovarian; conditions: 10 µM unless noted
# [18] = system: NCI/ADR-RES ovarian; conditions: 10 µM unless noted
# [19] = system: HS 578T breast; conditions: 10 µM unless noted
Compound,growth [1],growth [2],growth [3],growth [4],growth [5],growth [6],growth [7],growth [8],growth [9],growth [10],growth [11],growth [12],growth [13],growth [14],growth [15],growth [16],growth [17],growth [18],growth [19]
CCCCCCCCCCCCCC[n+]1cccc(C(N)=O)c1,-12.1% (active),-16.2% (active),1.56% (active),62%,24%,35.4%,15.5%,61.1%,-18.8% (active),-31% (active),-25.9% (active),-51.2% (active),18%,44.2%,14.5%,23.3%,-32.4% (active),105%,–
O=c1cc(-c2ccccc2)oc2c(O)c(O)ccc12,85.4%,90%,68.7%,36.2%,75.2%,40.1%,37.4%,73.1%,41.6%,55.9%,36.6%,45.6%,52.8%,62.9%,61.6%,76.7%,5.27% (active),24.5%,91.4%
O=C(COc1cccc(/C=C2\Oc3ccccc3C2=O)c1)c1ccc([N+](=O)[O-])cc1,92.1%,95%,92.6%,81.2%,119%,101%,108%,100%,63.1%,72%,80.9%,75.5%,97.1%,97.1%,97%,121%,88.5%,79.1%,98.4%
COc1cc2c(c(OC)c1OC)-c1ccc(NNC(N)=S)c(=O)cc1[C@@H](NC(C)=O)CC2,-8.39% (active),51.2%,35.9%,50.8%,58.7%,46.3%,37.5%,46.6%,20.8%,23.1%,13.2%,-11.9% (active),6.26% (active),31.5%,23.1%,7.84% (active),-56.8% (active),87.4%,52.1%
CCCCOC(=O)c1c(C)[nH]c(/C=C2\N=C(c3ccc[nH]3)C=C2OC)c1C,-64.6% (active),-8.89% (active),8.83% (active),-72.2% (active),9.12% (active),-40.4% (active),-29.2% (active),-13.4% (active),12.6%,8.13% (active),14.5%,-32.1% (active),7.7% (active),11%,3.84% (active),34.7%,-37.6% (active),8.85% (active),-23.2% (active)
O=C(NCCCNC(=O)OCc1ccc2cccc(O)c2n1)OCc1ccc2cccc(O)c2n1,71.3%,79.9%,40.4%,26.9%,49.6%,19.8%,21%,60.9%,6.81% (active),21.7%,12.1%,18.4%,23%,59.9%,39.2%,76.6%,14.8%,41.5%,57.2%
CCCC(NC(=O)OCc1ccccc1)C(=O)O (configuration not stated),128%,96.5%,74.3%,65.1%,117%,108%,82.9%,80%,118%,111%,121%,68.7%,93.5%,94.8%,106%,119%,106%,60.4%,71.9%
COc1ccc(OC)c(NC=O)c1,116%,101%,107%,92%,102%,106%,95.7%,103%,127%,88.2%,83.3%,127%,104%,108%,103%,110%,117%,109%,106%
CCN(CC)CCCNCc1cc(-c2ccccc2)nc2ccccc12,109%,93.7%,48%,23.7%,46.8%,101%,100%,75.2%,11.8%,8.2% (active),4.37% (active),20%,35.1%,109%,56.3%,92.4%,35.7%,-32% (active),–
N/C(=N\c1nc2ccccc2[nH]1)NC(=O)Cc1cccc2ccccc12,65.6%,75.6%,98.8%,50.3%,106%,88.9%,82.9%,80.6%,86%,30.4%,115%,92.9%,27.5%,88.6%,70.6%,92.5%,120%,79.9%,84.1%
CN(C)c1cc(NN=C(c2ccc(O)cc2)c2ccc(O)cc2)c([N+](=O)[O-])cc1[N+](=O)[O-],-12.1% (active),94.2%,93.8%,1.38% (active),136%,50.1%,74.8%,135%,107%,97.6%,92.2%,131%,8.9% (active),98.4%,97%,96.5%,95.5%,44.2%,102%
Ic1ccc2[nH]cc(SSc3c[nH]c4ccc(I)cc34)c2c1,74%,23.5%,42.1%,36.6%,-13.3% (active),16.5%,-6.92% (active),40.7%,8.16% (active),13.2%,13.8%,3.93% (active),32.6%,42.7%,25.3%,-20.1% (active),-9.35% (active),7.06% (active),–
CCCCCCCCN(CCCCCCCC)CC(O)c1ccc(Cl)c(C)c1Cl (configuration not stated),123%,99.4%,84%,45.1%,94.6%,74.7%,72.5%,70.7%,78%,91.4%,52.6%,72.8%,93.6%,84.1%,93.5%,77.5%,88.9%,89.6%,–
Cc1cc[n+](CCCCCCCCCC[n+]2ccc(C)cc2)cc1,98.4%,95.4%,63.5%,99.8%,82.7%,105%,96.6%,85%,99.1%,83.5%,98.9%,102%,99%,97.9%,99.4%,97.8%,99.4%,94.3%,102%
Cn1ncc2c(Nc3ccc(O)cc3)nc(Cl)nc21,106%,87.8%,96.8%,84%,102%,88%,92.9%,111%,92.1%,94.2%,75.3%,79.4%,104%,105%,105%,105%,117%,97.3%,102%
N#CC1C(=O)NC(c2ccccc2[N+](=O)[O-])c2sc3c(F)cccc3c21 (configuration not stated),82.6%,64.8%,78.1%,53.8%,41.1%,65.8%,5.27% (active),-60.7% (active),86.9%,86.6%,67.9%,41.3%,75%,-15.1% (active),-0.483% (active),72.8%,-14.5% (active),68.5%,–
C#CC(OC(=O)N(C)C)(c1ccccc1)c1ccc(F)cc1 (configuration not stated),102%,116%,96.7%,89.3%,125%,101%,91.8%,105%,116%,98%,108%,128%,93.5%,93.4%,107%,114%,133%,89.3%,–

# Reference: PubChem BioAssay (NCI)
